# Source: article PMC4336329 (PLoS ONE, 2015)
# In all, about 310,000 compounds went through this assay and about 14,000 (4.5%) showed an effect of 50% or more. Effects have a minus sign here. For the sample, strong results were picked, then their nearest neighbours and some compounds at random.
# Target: human ether-à-go-go-related gene (hERG) potassium channel (human, UniProt Q12809)
# Test: primary screen, population patch clamp on CHO cells stably expressing hERG; higher = less effect of the substance
# 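Further: peak tail current of the secondary pulse compared with the same well before compound.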
# Chain of human ether-à-go-go-related gene (hERG) potassium channel (Q12809 whole entry, looked up): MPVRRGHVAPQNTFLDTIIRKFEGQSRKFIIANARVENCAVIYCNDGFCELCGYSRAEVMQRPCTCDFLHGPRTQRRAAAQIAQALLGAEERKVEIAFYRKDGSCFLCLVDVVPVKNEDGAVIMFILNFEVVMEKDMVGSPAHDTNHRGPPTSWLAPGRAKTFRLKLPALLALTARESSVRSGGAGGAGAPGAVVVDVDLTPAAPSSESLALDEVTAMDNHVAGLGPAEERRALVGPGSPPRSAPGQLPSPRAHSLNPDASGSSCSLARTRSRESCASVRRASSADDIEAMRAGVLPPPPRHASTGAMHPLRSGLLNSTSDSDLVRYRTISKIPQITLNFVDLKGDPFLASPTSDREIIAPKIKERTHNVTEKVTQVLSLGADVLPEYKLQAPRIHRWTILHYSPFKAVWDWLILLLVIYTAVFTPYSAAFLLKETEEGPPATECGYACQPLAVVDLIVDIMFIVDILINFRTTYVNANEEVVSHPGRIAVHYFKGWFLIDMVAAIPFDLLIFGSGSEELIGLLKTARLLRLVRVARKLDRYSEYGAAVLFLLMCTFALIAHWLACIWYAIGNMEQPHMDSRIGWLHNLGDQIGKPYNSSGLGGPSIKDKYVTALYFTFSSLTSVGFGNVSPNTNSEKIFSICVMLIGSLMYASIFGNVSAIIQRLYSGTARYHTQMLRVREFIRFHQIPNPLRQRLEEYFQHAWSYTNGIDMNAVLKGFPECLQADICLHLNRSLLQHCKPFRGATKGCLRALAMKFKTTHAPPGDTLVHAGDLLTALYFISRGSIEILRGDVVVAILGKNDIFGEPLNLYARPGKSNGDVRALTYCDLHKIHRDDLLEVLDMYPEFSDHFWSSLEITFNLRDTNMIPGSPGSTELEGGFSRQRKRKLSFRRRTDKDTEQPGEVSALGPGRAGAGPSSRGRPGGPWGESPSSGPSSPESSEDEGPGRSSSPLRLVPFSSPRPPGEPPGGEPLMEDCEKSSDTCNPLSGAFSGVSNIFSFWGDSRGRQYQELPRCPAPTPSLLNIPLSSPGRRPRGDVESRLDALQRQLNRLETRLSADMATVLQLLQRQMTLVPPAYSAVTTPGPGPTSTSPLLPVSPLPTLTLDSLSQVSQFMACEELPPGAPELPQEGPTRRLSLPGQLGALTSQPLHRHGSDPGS
row,Compound,"hERG current change (%, negative = inhibition) at 10uM"
1,O=c1[nH]c2ccccc2nc1CCc1ccccc1,35.5%
2,CCc1nc(N2CCN(C(=O)c3ccco3)CC2)c2c3c(sc2n1)CCCC3,-65.3%
3,COc1ccc(CCNC(=O)C2CCC(=O)N(C3CCCCCC3)C2)cc1 (centres unmarked),8.9%
4,COC(=O)C1=C(C)N(CC2CC2)C(=NCc2cc(OC)c(OC)c(OC)c2)N[C@H]1c1ccccc1,-17.5%
5,COCC(=O)N1CCC(Oc2ccc(C(=O)N3CCCCCC3)cc2)CC1,12.1%
6,CCn1c(=O)c2c(nc(SCC(=O)NCC3CCCO3)n2C)n(C)c1=O (centres unmarked),-0.794%
7,COc1ccc(CN(CC(=O)NCc2ccco2)C(=O)CNS(=O)(=O)c2ccc(C)cc2)cc1,-63.3%
8,CCc1ccc(CN(C)Cc2nc(Cc3cccc(C(F)(F)F)c3)no2)nc1,-28.1%
9,COc1ccc(CCNC(=O)C2CCCN2C(=O)Nc2cccc(C(C)=O)c2)cc1OC (centres unmarked),-3.26%
10,O=C(Cc1ccc(Cl)cc1)Nc1ccc(N2CCCC2)cc1,17.3%
11,O=C(CCC(=O)c1ccc(F)cc1)OCc1nnc(-c2ccc([N+](=O)[O-])cc2)o1,-47%
12,C/C(=N\NC(=O)Cn1nc(C)c([N+](=O)[O-])c1C)c1ccco1,26%
13,CC1CCCCC1NC(=O)Cn1c(CN2CCCCC2)nc2ccccc2c1=O (centres unmarked),-24.6%
14,O=C(N/N=C/c1ccccn1)C1CC1,-69.4%
15,CCN(c1ccc(F)cc1)S(=O)(=O)c1cccc2nsnc12,2.4%
16,O=C(NCCN1CCOCC1)/C(=C/c1ccc(F)cc1)NC(=O)c1ccccc1,-67.8%
17,C#CCNC(=O)C1CCN(c2cc(C)nc(-c3ccccc3)n2)CC1,-40.7%
18,CCc1ccccc1NC(=O)CN1CCN(C(=O)CNC(=O)c2ccc(N3CCCC3=O)cc2)CC1,-3.9%
19,COc1ccc(-c2cc(-c3n[nH]c(=S)n3-c3ccccc3Cl)[nH]n2)cc1,13.5%
20,Cl.c1ccc(-c2ccc(OCCN3CCOCC3)cc2)cc1,3.74%
21,COc1ccc(-c2ccc(=O)n(Cc3ccc([N+](=O)[O-])cc3)n2)cc1,-75%
22,CCSC(C)CC1C/C(=N/O)c2c(C)noc2C1 (centres unmarked),-63.4%
23,COc1cc(-c2nc3cnccn3c2Nc2ccccc2)ccc1O,-0.787%
24,CCc1cc(=O)oc2cc(C)cc(OCC(=O)NC3CCN(Cc4ccccc4)CC3)c12,-36%
25,O=C(Cn1nnc(-c2ccccc2)n1)Nc1cccc(S(=O)(=O)N2CCCC2)c1,-2.26%
26,Cc1nc(Nc2ccc3c(c2)OCCO3)c2c(C)c(C)sc2n1,-18.5%
27,CCC(C)(C)n1nnnc1C(c1cc(OC)ccc1OC)N1CCC(C(N)=O)CC1 (centres unmarked),-1.9%
28,FC(F)(F)c1ccc2c(c1)nnn2C1CCN(Cc2nnnn2Cc2ccccc2)CC1,-50.9%
29,O=c1[nH]c(CN2CCc3ccccc3C2)nc2ccccc12,5.47%
